The text below walks through data of PubChem BioAssay (NCI).

A short description of test [1]: NCI Yeast Anticancer Drug Screen. Data for the rad50 strain (AID 155).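 Note: 0% = growth of vehicle-only cultures of the same strain.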 The conditions noted are these: S. cerevisiae rad50 strain growth inhibition, active compounds read high. In outline:
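DNA repair mutant yeast, compound exposure, growth read-out; inhibition is taken relative to vehicle.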

The nature of test [2]: NCI Yeast Anticancer Drug Screen. Data for the mec2-1 strain (AID 157). The following applies: S. cerevisiae mec2-1 strain, active compounds read high. The method, boiled down:
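Strain: mec2-1 (DNA repair/cell cycle alteration). Compound exposure, then growth measured; inhibition expressed relative to vehicle.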

A short description of test [3]: NCI Yeast Anticancer Drug Screen. Data for the sgs1 mgt1 strain (AID 161).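 Note: 0% = growth of cultures given vehicle only.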 The following applies: S. cerevisiae sgs1 mgt1 strain, active compounds read high. The method, boiled down:
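Genetically altered yeast, compound exposure, growth inhibition relative to vehicle.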

A short description of test [4]: NCI Yeast Anticancer Drug Screen. Data for the cln2 rad14 strain (AID 165).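 Note: 0% = growth equal to vehicle treated cultures.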 The conditions noted are these: S. cerevisiae cln2 rad14 strain, active compounds read high. The method, boiled down: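 Compounds are applied to the cln2 rad14 yeast strain, and growth is then compared with that of vehicle-treated cultures to give inhibition.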
Test [5] can be described thus: NCI Yeast Anticancer Drug Screen. Data for the bub3 strain (AID 167). The following applies: S. cerevisiae bub3 mutant strain, active compounds read high. In outline:
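In this screen, a yeast mutant lacking normal mitotic checkpoint function is challenged with compound. Relative growth versus vehicle gives the inhibition value.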

Test [6] is described as follows: NCI Yeast Anticancer Drug Screen. Data for the mlh1 rad18 strain (AID 175). The conditions noted are these: S. cerevisiae mlh1 rad18 strain growth inhibition, active compounds read high. The method, boiled down:
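Read-out is yeast growth inhibition, calculated against vehicle-only controls. The compound was applied to a strain engineered with DNA damage repair alterations.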

Where [7] appears, read: at 5.0 µM (retest, dose inferred, filed as 0.5).
[8] abbreviates: at 50.0 µM (retest, dose inferred, filed as 5.0).

About 79,000 compounds went through this panel and 15% of them were active in at least one assay; those are over-represented in the sample as a whole. Unmarked numbers belong to inactive results. Active and inactive are the calls of the source. Cut-off read from the data, not from the text of the source: active = growth inhibition above about 70%; inactive = the rest.

`Cc1cc(N(CCOS(C)(=O)=O)CCOS(C)(=O)=O)ccc1C=Nc1ccc(-c2csc(-c3ccc(Cl)cc3)n2)cc1`: the growth inhibition in test [1] (setting [7]) is 22%; in test [1] (setting [8]), 93% (active); in test [1] (at 50.0 µM), 93.9% (active); in test [2] (setting [7]), 17%; in test [2] (setting [8]) it was 96% (active); in test [2] (at 50.0 µM), 97% (active). Besides, the growth inhibition in test [3] (setting [7]) is 18%; in test [3] (setting [8]), 93% (active); in test [3] (at 50.0 µM) it was 96.4% (active); in test [4] (setting [7]) it was 4%; in test [4] (setting [8]) it was 93% (active); in test [4] (at 50.0 µM), 87.7% (active). Moreover, the growth inhibition in test [5] (setting [7]) was -2%; in test [5] (setting [8]) it was 88% (active); in test [5] (at 50.0 µM), 90.3% (active); in test [6] (setting [7]), 57%; in test [6] (setting [8]) it was 95% (active); in test [6] (at 50.0 µM), 94.9% (active).
`CCOC(=O)CC(NC(=O)c1[nH]cnc1/N=N/N(C)C)C(=O)OCC` (stereo unspecified): the growth inhibition was -24% in test [1] (setting [7]); 95% (active) in test [1] (setting [8]); 89.1% (active) in test [1] (at 50.0 µM); -8% in test [2] (setting [7]); 97% (active) in test [2] (setting [8]); 91.5% (active) in test [2] (at 50.0 µM). The growth inhibition in test [3] (setting [7]) was -16%; in test [3] (setting [8]), 95% (active); in test [3] (at 50.0 µM), 90.6% (active); in test [4] (setting [7]) it was -11%; in test [4] (setting [8]), 96% (active); in test [4] (at 50.0 µM), 91% (active). In addition, the growth inhibition was -12% in test [5] (setting [7]); 97% (active) in test [5] (setting [8]); 91.8% (active) in test [5] (at 50.0 µM); -24% in test [6] (setting [7]); 97% (active) in test [6] (setting [8]); 78% (active) in test [6] (at 50.0 µM).
Regarding `CCCCCCC(=O)OCc1ccc(-c2ccccc2)cc1`, the growth inhibition in test [1] (setting [7]) is 97% (active); in test [1] (setting [8]), 99% (active); in test [1] (at 50.0 µM), 99% (active); in test [2] (setting [7]), 98% (active); in test [2] (setting [8]), 100% (active); in test [2] (at 50.0 µM) it was 99.4% (active). The growth inhibition in test [3] (setting [7]) was 95% (active); in test [3] (setting [8]), 100% (active); in test [3] (at 50.0 µM) it was 99.3% (active); in test [4] (setting [7]), 26%; in test [4] (setting [8]), 94% (active); in test [4] (at 50.0 µM), 99% (active). The growth inhibition in test [5] (setting [7]) is 70% (active); in test [5] (setting [8]) it was 99% (active); in test [5] (at 50.0 µM) it was 99.2% (active); in test [6] (setting [7]), 99% (active); in test [6] (setting [8]), 99% (active); in test [6] (at 50.0 µM), 99.2% (active).
Consider `CC(=O)Nc1ccc(-c2cnc3ccccc3c2)cc1`, for which the growth inhibition in test [1] (setting [7]) was 5%; in test [1] (setting [8]) it was 29%; in test [1] (at 50.0 µM), 14.2%; in test [2] (setting [7]) it was -13%; in test [2] (setting [8]), 15%; in test [2] (at 50.0 µM), 6.2%. Also, the growth inhibition in test [3] (setting [7]) was 8%; in test [3] (setting [8]), 18%; in test [3] (at 50.0 µM) it was 4.25%; in test [4] (setting [7]), -5%; in test [4] (setting [8]) it was -6%; in test [4] (at 50.0 µM), 36.5%. The growth inhibition in test [5] (setting [7]) is -5%; in test [5] (setting [8]), -1%; in test [5] (at 50.0 µM), 11.2%; in test [6] (setting [7]) it was 17%; in test [6] (setting [8]) it was 29%; in test [6] (at 50.0 µM), 9.15%.
For `Cc1cc2nc(CC(=O)c3ccncc3)c(CC(=O)c3ccncc3)nc2cc1C`, the growth inhibition in test [1] (setting [7]) was 6%; in test [1] (setting [8]), 75% (active); in test [1] (at 50.0 µM), 78% (active); in test [2] (setting [7]) it was 9%; in test [2] (setting [8]), 60%; in test [2] (at 50.0 µM) it was 53.9%. Also, the growth inhibition in test [3] (setting [7]) was 10%; in test [3] (setting [8]), 59%; in test [3] (at 50.0 µM), 65.5%; in test [4] (setting [7]) it was 25%; in test [4] (setting [8]) it was 84% (active); in test [4] (at 50.0 µM), 75.2% (active). Further, the growth inhibition was 31% in test [5] (setting [7]); 89% (active) in test [5] (setting [8]); 61.1% in test [5] (at 50.0 µM); 12% in test [6] (setting [7]); 59% in test [6] (setting [8]); 66.5% in test [6] (at 50.0 µM).
For `CN(C)c1ccc(C(O)(Cc2cccc(C#N)c2)c2ccc(N(C)C)cc2)cc1`, the growth inhibition in test [1] (setting [7]) was 2%; in test [1] (setting [8]), -13%; in test [1] (at 50.0 µM), 63.5%; in test [2] (setting [7]) it was 0%; in test [2] (setting [8]), -6%; in test [2] (at 50.0 µM), 55.9%. Further, the growth inhibition in test [3] (setting [7]) was -4%; in test [3] (setting [8]) it was -10%; in test [3] (at 50.0 µM), 52.8%; in test [4] (setting [7]), -2%; in test [4] (setting [8]), -16%; in test [4] (at 50.0 µM), 66%. Besides, the growth inhibition in test [5] (setting [7]) was 2%; in test [5] (setting [8]), -5%; in test [5] (at 50.0 µM), 69%; in test [6] (setting [7]), -2%; in test [6] (setting [8]) it was -70%; in test [6] (at 50.0 µM), 56.8%.
As to `CCN(CC)CCOc1ccc(/C=C(\C#N)c2ccc(OC)cc2)cc1`, the growth inhibition is 24% in test [1] (setting [7]); 83% (active) in test [1] (setting [8]); 74.5% (active) in test [1] (at 50.0 µM); 17% in test [2] (setting [7]); 96% (active) in test [2] (setting [8]); 62.5% in test [2] (at 50.0 µM). For the same compound, the growth inhibition in test [3] (setting [7]) is 40%; in test [3] (setting [8]), 97% (active); in test [3] (at 50.0 µM) it was 85.9% (active); in test [4] (setting [7]), 34%; in test [4] (setting [8]), 90% (active); in test [4] (at 50.0 µM), 82.8% (active). Moreover, the growth inhibition in test [5] (setting [7]) is 44%; in test [5] (setting [8]), 95% (active); in test [5] (at 50.0 µM) it was 68.5%; in test [6] (setting [7]), 24%; in test [6] (setting [8]), 84% (active); in test [6] (at 50.0 µM), 75.8% (active).
